# Experimental data reported in ChEMBL document CHEMBL2218924, “A broad activity screen in support of a chemogenomic map for kinase signalling research and drug discovery” (Biochem J, 2013).
# How the values were obtained:
# [1] = biological target: Tyrosine-protein kinase SYK (Homo sapiens) (UniProt P43405); details: at 10 µM
# [2] = biological target: T1, Mitogen-activated protein kinase kinase kinase 7 (Homo sapiens) (UniProt O43318); details: at 1 µM
# T1 sequence (whole entry): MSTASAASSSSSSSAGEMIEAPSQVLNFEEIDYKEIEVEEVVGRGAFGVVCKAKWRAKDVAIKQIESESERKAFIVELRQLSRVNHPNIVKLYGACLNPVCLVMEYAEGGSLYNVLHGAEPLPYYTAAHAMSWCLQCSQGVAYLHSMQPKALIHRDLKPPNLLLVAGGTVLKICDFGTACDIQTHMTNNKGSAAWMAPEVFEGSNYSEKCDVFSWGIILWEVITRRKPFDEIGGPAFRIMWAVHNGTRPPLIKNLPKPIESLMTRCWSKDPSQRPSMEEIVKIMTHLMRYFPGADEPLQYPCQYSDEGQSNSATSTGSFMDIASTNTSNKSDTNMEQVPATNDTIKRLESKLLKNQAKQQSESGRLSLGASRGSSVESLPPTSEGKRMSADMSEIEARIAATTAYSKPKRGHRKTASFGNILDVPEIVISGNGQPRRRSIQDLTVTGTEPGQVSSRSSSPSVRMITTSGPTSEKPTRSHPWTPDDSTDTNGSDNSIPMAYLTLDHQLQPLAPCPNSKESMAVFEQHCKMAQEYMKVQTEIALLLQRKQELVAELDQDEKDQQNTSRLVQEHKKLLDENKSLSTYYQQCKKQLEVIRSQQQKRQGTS
# [3] = biological target: T1, Mitogen-activated protein kinase kinase kinase 7 (Homo sapiens); details: at 10 µM
# [4] = biological target: T2, Serine/threonine-protein kinase TAO1 (Homo sapiens) (UniProt Q7L7X3); details: at 10 µM
# T2 sequence (whole entry): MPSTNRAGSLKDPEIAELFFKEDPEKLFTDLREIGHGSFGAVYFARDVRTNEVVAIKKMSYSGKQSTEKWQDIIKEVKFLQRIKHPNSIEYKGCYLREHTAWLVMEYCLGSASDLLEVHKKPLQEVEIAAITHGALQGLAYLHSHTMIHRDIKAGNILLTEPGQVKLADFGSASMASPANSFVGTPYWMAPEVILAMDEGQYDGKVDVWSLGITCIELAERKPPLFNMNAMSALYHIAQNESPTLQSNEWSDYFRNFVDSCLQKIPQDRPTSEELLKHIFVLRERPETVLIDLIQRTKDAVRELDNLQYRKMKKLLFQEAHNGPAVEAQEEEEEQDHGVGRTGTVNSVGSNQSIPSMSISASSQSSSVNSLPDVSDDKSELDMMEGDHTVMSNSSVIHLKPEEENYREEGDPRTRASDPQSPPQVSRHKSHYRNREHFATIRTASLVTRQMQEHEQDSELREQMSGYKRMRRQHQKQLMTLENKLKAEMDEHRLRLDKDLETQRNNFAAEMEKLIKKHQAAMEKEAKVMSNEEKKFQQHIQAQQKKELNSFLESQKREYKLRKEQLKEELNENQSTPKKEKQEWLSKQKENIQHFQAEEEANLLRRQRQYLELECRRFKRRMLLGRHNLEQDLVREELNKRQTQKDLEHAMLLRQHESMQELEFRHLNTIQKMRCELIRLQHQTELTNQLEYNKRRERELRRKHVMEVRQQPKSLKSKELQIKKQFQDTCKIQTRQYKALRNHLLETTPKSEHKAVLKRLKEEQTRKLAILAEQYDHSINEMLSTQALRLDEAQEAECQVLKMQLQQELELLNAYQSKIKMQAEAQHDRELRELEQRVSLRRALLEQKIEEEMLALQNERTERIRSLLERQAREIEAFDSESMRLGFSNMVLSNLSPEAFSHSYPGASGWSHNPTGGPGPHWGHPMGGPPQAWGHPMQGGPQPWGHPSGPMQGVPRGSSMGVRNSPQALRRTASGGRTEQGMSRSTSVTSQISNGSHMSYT
# [5] = biological target: T3, Serine/threonine-protein kinase TAO2 (Homo sapiens) (UniProt Q9UL54); details: at 1 µM
# T3 sequence (whole entry): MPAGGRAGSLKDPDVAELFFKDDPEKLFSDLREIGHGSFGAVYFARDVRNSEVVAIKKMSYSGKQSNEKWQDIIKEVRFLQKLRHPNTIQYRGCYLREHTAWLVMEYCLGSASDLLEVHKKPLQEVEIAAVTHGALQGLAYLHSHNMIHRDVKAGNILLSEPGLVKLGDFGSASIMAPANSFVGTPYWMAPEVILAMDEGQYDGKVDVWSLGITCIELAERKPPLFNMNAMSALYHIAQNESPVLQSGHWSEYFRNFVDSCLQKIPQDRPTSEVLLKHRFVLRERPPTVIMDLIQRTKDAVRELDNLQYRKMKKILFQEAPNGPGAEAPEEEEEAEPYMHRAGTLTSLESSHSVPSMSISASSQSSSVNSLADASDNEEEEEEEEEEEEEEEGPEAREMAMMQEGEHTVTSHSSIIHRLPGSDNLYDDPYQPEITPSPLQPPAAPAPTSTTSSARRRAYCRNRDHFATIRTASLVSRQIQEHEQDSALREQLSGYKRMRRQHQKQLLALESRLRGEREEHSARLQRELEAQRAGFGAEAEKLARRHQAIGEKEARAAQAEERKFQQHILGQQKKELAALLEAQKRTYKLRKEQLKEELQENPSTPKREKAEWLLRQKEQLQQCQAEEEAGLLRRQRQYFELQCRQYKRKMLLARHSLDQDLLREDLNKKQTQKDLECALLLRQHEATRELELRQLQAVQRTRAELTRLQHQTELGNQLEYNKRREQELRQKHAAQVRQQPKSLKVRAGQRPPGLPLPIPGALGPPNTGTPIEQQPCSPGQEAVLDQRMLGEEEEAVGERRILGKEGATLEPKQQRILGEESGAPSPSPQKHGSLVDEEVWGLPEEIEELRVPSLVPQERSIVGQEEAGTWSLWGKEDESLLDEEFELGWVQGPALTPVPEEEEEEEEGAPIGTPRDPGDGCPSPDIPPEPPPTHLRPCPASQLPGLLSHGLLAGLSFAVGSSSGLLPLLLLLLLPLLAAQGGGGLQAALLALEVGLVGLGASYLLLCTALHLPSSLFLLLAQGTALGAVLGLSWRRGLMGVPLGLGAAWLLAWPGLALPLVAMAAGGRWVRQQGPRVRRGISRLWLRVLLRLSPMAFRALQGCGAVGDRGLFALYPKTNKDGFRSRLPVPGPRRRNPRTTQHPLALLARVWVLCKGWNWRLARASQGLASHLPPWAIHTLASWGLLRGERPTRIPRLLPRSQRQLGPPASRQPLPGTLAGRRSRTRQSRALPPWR
# [6] = biological target: T3, Serine/threonine-protein kinase TAO2 (Homo sapiens); details: at 10 µM
# [7] = biological target: T4, Serine/threonine-protein kinase TAO3 (Homo sapiens) (UniProt Q9H2K8); details: at 1 µM
# T4 sequence (whole entry): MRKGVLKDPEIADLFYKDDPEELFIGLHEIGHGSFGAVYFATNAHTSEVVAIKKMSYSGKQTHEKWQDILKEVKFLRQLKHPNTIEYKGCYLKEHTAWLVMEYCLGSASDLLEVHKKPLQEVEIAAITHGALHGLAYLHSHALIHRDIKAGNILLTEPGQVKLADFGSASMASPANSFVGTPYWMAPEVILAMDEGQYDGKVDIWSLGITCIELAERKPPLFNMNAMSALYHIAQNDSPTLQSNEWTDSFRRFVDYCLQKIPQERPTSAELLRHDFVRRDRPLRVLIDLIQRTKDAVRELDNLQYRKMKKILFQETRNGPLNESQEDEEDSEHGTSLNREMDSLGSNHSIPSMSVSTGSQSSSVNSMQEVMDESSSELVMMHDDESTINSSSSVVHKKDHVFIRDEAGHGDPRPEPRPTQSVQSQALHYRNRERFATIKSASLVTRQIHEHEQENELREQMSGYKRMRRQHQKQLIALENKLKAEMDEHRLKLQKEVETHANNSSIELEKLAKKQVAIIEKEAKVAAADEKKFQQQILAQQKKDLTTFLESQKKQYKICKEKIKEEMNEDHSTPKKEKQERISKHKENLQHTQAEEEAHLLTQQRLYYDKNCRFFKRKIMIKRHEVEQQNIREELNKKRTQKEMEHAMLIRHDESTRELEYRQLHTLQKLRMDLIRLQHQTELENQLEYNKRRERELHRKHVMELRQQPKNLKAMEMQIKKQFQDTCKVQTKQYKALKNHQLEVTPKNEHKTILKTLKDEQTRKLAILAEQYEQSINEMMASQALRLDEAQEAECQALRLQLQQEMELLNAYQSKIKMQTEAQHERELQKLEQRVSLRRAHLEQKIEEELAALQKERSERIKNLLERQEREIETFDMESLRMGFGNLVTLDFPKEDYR
# [8] = biological target: T4, Serine/threonine-protein kinase TAO3 (Homo sapiens); details: at 10 µM
# [9] = biological target: T5, Serine/threonine-protein kinase TBK1 (Homo sapiens) (UniProt Q9UHD2); details: at 1 µM
# T5 sequence (whole entry): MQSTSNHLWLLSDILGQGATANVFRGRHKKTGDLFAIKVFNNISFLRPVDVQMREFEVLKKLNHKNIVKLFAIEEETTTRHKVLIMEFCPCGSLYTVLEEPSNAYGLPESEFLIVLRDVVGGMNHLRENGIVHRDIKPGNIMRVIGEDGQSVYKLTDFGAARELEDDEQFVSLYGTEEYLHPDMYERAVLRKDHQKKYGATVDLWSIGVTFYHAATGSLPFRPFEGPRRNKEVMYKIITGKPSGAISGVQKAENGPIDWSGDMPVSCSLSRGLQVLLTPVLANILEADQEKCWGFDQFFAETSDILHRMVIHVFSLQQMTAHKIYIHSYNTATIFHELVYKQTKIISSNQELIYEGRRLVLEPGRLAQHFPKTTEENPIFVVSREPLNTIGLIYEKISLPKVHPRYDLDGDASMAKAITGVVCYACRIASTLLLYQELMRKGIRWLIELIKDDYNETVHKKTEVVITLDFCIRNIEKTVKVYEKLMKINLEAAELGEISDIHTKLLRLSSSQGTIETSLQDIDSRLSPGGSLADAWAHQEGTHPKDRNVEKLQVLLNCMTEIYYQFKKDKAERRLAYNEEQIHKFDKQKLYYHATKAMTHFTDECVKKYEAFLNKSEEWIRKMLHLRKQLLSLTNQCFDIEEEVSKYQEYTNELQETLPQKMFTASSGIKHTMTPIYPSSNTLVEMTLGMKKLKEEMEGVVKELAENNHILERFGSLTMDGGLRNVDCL
# [10] = biological target: T5, Serine/threonine-protein kinase TBK1 (Homo sapiens); details: at 10 µM
# [11] = biological target: T6, TGF-beta receptor type-1 (Homo sapiens) (UniProt P36897); details: at 1 µM
# T6 sequence (whole entry): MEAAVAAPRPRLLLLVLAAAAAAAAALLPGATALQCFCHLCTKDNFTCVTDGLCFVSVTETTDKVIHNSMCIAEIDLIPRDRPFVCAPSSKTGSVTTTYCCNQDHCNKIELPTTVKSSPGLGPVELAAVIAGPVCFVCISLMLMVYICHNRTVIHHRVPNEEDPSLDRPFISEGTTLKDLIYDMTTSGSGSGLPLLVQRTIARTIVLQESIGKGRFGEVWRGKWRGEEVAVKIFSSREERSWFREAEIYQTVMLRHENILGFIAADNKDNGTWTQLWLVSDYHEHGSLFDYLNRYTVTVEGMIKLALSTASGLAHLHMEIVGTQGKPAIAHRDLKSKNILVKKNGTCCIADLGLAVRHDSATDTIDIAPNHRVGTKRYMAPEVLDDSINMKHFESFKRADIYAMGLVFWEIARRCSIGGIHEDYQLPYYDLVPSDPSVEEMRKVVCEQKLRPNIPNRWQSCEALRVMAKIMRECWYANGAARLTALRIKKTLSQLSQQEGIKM
# [12] = biological target: T6, TGF-beta receptor type-1 (Homo sapiens); details: at 10 µM
# [13] = biological target: T7, Inhibitor of nuclear factor kappa-B kinase subunit alpha (Homo sapiens) (UniProt O15111); details: at 1 µM
# T7 sequence (whole entry): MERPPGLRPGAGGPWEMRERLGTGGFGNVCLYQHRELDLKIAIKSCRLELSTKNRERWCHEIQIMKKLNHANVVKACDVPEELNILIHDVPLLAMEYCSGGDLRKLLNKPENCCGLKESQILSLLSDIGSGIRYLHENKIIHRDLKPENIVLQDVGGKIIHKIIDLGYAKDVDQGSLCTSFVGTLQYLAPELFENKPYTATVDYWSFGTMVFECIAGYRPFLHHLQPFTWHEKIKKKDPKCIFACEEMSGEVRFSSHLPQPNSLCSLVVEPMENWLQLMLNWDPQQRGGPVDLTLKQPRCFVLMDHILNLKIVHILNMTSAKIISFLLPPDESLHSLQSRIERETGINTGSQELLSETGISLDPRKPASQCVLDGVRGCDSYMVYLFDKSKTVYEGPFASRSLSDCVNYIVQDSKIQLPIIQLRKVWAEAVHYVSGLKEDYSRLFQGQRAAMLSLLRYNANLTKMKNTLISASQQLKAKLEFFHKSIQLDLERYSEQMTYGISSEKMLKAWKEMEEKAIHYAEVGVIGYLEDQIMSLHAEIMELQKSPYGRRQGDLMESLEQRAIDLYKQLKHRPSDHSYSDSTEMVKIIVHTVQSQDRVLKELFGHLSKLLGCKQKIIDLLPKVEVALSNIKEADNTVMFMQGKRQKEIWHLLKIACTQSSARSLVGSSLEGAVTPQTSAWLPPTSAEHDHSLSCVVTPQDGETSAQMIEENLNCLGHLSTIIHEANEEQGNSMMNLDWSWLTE
# [14] = biological target: T7, Inhibitor of nuclear factor kappa-B kinase subunit alpha (Homo sapiens); details: at 10 µM
smiles,measurement,setting,value
c1ccc(-c2n[nH]c3c2oc2ccccc23)cc1,residual activity,[1],82%
same,residual activity,[2],88%
same,residual activity,[3],100%
same,residual activity,[4],72%
same,residual activity,[5],98%
same,residual activity,[6],78%
same,residual activity,[7],95%
same,residual activity,[8],73%
same,residual activity,[9],67%
same,residual activity,[10],55%
same,residual activity,[11],82%
same,residual activity,[12],88%
same,residual activity,[13],97%
same,residual activity,[14],88%
